The target of the first experiment is TSPYL2. In words: pooled miR-30 sensor sort-seq; sequence = guide strand. Particulars: shRNA.
As for TCAATGTCTGAGATCTCGCTGA, the sensor-assay potency score (higher = more potent) turned out to be 0.0217.
Take TTGATAATCTCAGCAATCCTGT: the sensor-assay potency score (higher = more potent) was -0.197.
In the case of TCATTGTCACTGTCGCTGCTGT, the sensor-assay potency score (higher = more potent) is -0.335.
In the case of ATGTCTGAGATCCTGTACCTGC, the sensor-assay potency score (higher = more potent) was -1.08.
Sequence TTGACAATCACCATGTTTGTGA registered a sensor-assay potency score (higher = more potent) of 0.272.

In another experiment the target is TTC27. The description is as above. The note with it: shRNA.
Consider TACAGATGTATCTTTTACCAGC, for which the sensor-assay potency score (higher = more potent) was -0.789.
For the sequence TGAACCTTGATAGTCTTCCAAG, the sensor-assay potency score (higher = more potent) was -1.57.
For the sequence TTACTTTTTGTTTTAATCGGAT, the sensor-assay potency score (higher = more potent) is -0.347.
In the case of TTCTAGAGTCACACAGCGCTGA, the sensor-assay potency score (higher = more potent) was 0.0912.
In the case of TTAAAAATCAATATCTTGCATT, the sensor-assay potency score (higher = more potent) was -0.512.
The sequence TACACACTCTTGAAACTCCTTA gave a sensor-assay potency score (higher = more potent) of 0.361.
For the sequence TTGCTGAACCTTGATAGTCTTC, the sensor-assay potency score (higher = more potent) was -0.804.
Consider TTTTTCTCCAGCTCTTGTCTAA, for which the sensor-assay potency score (higher = more potent) was -0.459.
As to TACACTTGAGAGCTTCTTGTAA, the sensor-assay potency score (higher = more potent) was -0.514.
As to TTCTTTTGAAAATTAGTGCAGA, the sensor-assay potency score (higher = more potent) is -0.195.
As to TATCCAACTGATCTTTTGCTTT, the sensor-assay potency score (higher = more potent) was -0.994.
With TTTAAGGACCTGAACATCTTTG, the sensor-assay potency score (higher = more potent) was -0.304.

A further experiment has as its target TTC7A. The experiment is described as above. Particulars: shRNA.
For TTTGGCTTCGCTCATCTTCGGC, the sensor-assay potency score (higher = more potent) was -0.912.
As to TTGGCTTCGCTCATCTTCGGCT, the sensor-assay potency score (higher = more potent) was -0.61.
Turning to TCTCCTTCAAACACTGCTCCAG, the sensor-assay potency score (higher = more potent) was -0.633.
The same measure, in the same setting: with TAGAGTACTGAGTGAGAAGTGG the figure was -0.197.
Still for that read-out and setting: with TTGTGGTCTTCTCCAATTCCTG the figure was -1.59; with TTCTGCAAGCTCACTGTCCGGT, 0.427.
Still for that read-out and setting: with TTTGATGACAAAAGCCTCCGAC the figure was -0.154; with TTCCTCGATGTTGTCCTTGGGG, -0.621; with TTCAGATGCCTCGACGTGCTGT, -0.177.
Regarding TCTTGCTTGGACTTCAGGGTGG, the sensor-assay potency score (higher = more potent) amounted to 0.115.
The same measure, in the same setting: with TTCATCTTGCTTGGACTTCAGG the figure was -0.871; with TGGCACTGGAGATCTGTCGGAC, -0.75.

The next experiment addresses TTLL3. The experiment is described as above. The note with it: shRNA.
As for TAGGGTATGACTTCCACTCAGA, the sensor-assay potency score (higher = more potent) is -0.0416.
Turning to TTTGCCTTTGGCCTTGACCTTC, the sensor-assay potency score (higher = more potent) was -0.876.
Consider TAAATCATCGAAGTCGAACAGC, for which the sensor-assay potency score (higher = more potent) is -0.665.
Turning to TTGCACGCCAGCACAGAGCCGG, the sensor-assay potency score (higher = more potent) was -1.05.
For the sequence TGTCGCGGTAGAACCACACGGT, the sensor-assay potency score (higher = more potent) was -0.291.
Consider TTGACCTTCCGACAGGTGCTAG, for which the sensor-assay potency score (higher = more potent) was -0.947.
Turning to TTCTGCACCACCCACTTGCCGT, the sensor-assay potency score (higher = more potent) was -1.06.
Still for that read-out and setting: with TACTTCTGCACCACCCACTTGC the figure was -0.25; with TTTATTTGGTGTTGGATCCAGG, -0.616; with TAGCTGTCGCGGTAGAACCACA, -1.71.
Take ATCATCGAAGTCGAACAGCTGT: the sensor-assay potency score (higher = more potent) is -0.524.

For the origin of these results see the OligoGym collection.
Note: reference of the scale not given here.
